Results on 22 molecules are retold here after PubChem BioAssay (NCATS).

Structures are written as SMILES. Inconclusive results are not listed. Where a call stands in place of a potency, no number is given. The source made the active and inactive calls. Unless noted, the call rests on the fitted dose curve; in most records, active means well fitted curve in the direction sought with a large enough effect; inconclusive means small, poorly fitted or top-dose-only effect, or another doubt; inactive means no such curve, though single readings can be large; an effect the other way counts as inactive or inconclusive.

Assay [1] has as its target Ubiquitin carboxyl-terminal hydrolase 1 (Homo sapiens) (UniProt O94782). Put plainly: Inhibitors of USP1/UAF1: Pilot qHTS (AID 504865).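 Further: rhodamine fluorescence freed from ubiquitin-rhodamine substrate followed over time; top concentration of the series differs between compounds; nearly all actives have a fitted effect of over 35% in size.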 An outline of the steps:
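USP1/UAF1 complex at 1 nM preincubated 15 min at room temperature with compound, then Ub-Rho substrate added at 150 nM final. Fluorescence (480/540 nm) read kinetically in 50 mM HEPES pH 7.8, 0.5 mM EDTA, 1 mM TCEP, 0.1 mg/ml BSA, 0.01% Tween-20.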
A general note: qHTS replaces the single test concentration by a dilution series.

The nature of assay [2]: qHTS for Inhibitors of ATXN expression: Validation of Cytotoxic Assay (AID 588349). An outline of the steps:
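HEK293 cells treated with titrated compound for 72 hr at 37 degrees C; viability read as intracellular ATP by CellTiter Glo luminescence.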

Assay [3] in a line: qHTS for Inhibitors of ATXN expression: Validation (AID 588378). Further: series mostly up to about 57 µM; nearly all actives have a fitted effect of over 75% in size. The gist of the method:
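HEK293 cells carrying ATXN2-firefly luciferase reporter, treated with compound 24 h at 37 °C. Viability read first by CellTiter-Fluor (405/525 nm), then reporter expression by Bright-Glo luminescence; controls were a known ATXN2 expression inhibitor and a luciferase inhibitor.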

Assay [4] addresses DNA dC->dU-editing enzyme APOBEC-3G (Homo sapiens) (UniProt Q9HC16). Put plainly: qHTS for inhibitors of Vif-A3G interactions: Validation (AID 588379). The gist of the method:
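HeLa cells stably expressing Vif and A3G-eYFP, 700 cells/well, incubated overnight at 37 deg C, then exposed to compound overnight at 37 deg C. Inhibition of Vif-mediated degradation read as increased yellow fluorescence (Ex 488/Em 500-530) by laser-scanning cytometry.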

The target in assay [5] is Estrogen receptor (Homo sapiens) (UniProt P03372). Put plainly: qHTS assay for small molecule antagonists of estrogen receptor alpha signaling (AID 588513; active means well fitted curve in the direction sought with a large enough effect in the signal ratio, with a control signal flat, not every such curve was filed as active; the % refers to the signal ratio). An outline of the steps: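 ER-alpha-UAS-bla GripTite HEK 293 cells in 2% charcoal/dextran-treated FBS medium; compounds titrated (1:2, duplicate), then stimulated with 0.5 nM 17-beta-estradiol for 18 h at 37C. CCF4 beta-lactamase fluorescence; Hill-fit IC50 and efficacy.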

Assay [6] has the same target. Put plainly: qHTS assay for small molecule agonists of estrogen receptor alpha signaling (AID 588514; calls by dose curve; further: nearly all actives have a fitted effect of over 70% in size). An outline of the steps:
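ER-alpha-UAS-bla GripTite HEK293 cells, 5000/well in 2% charcoal/dextran-stripped FBS medium, treated with compound titrations 18 h at 37 C. CCF4 beta-lactamase read by fluorescence after 2 h RT; normalised to 20 nM 17-beta-estradiol (100%) and DMSO (0%), Hill fit for EC50 and efficacy.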

For assay [7], the target named is Glucocorticoid receptor (Homo sapiens) (UniProt P04150). Put plainly: qHTS assay for small molecule agonists of glucocorticoid receptor signaling (AID 588532; active means well fitted curve in the direction sought with a large enough effect in the signal ratio, with a control signal flat; the % refers to the signal ratio). As to conditions: HeLa MMTV-bla, beta-lactamase ratio, agonist, 18 h; stronger effect = higher value; percent of dexamethasone control, DMSO zero. The gist of the method:
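Stimulation of a glucocorticoid response element-driven beta-lactamase gene was measured in HeLa cells. Responses were scaled between DMSO basal and 0.1 uM dexamethasone, then fitted for half-maximal stimulation.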

For assay [8] the target is unchanged. Put plainly: qHTS assay for small molecule antagonists of glucocorticoid receptor signaling (AID 588533; active means well fitted inhibition curve with a large enough effect in the signal ratio, with a control signal flat, not every such curve was filed as active; the % refers to the signal ratio;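 further: cells stimulated with 2 nM dexamethasone as agonist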). The gist of the method: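 Antagonist-mode qHTS: compound titrations added to GRE-bla HeLa cells, then dexamethasone 2 nM final; 18 h, 37 C. CCF4 FRET fluorescence normalized to dexamethasone and DMSO; IC50 from Hill fit.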
Assay [9] can be described thus: qHTS assay for small molecule antagonists of peroxisome proliferator-activated receptor delta signaling (AID 588535; active means well fitted inhibition curve with a large enough effect in the signal ratio, with a control signal flat, not every such curve was filed as active; the % refers to the signal ratio;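 on max response: cells co-treated with a PPAR-delta agonist as stimulator during compound exposure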). The note with it: HEK293T PPARd-UAS-bla, beta-lactamase FRET ratio, 18 h; 460 nm channel. An outline of the steps:
(§1)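 Reporter: UAS-bla under PPAR-delta response element, HEK293T host. Medium: 2% charcoal/dextran FBS. Dosing: titration, 18 hrs, 37 C. Detection: CCF4, 2 hrs RT, 405 ex/460 and 530 em.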

Assay [10] addresses Peroxisome proliferator-activated receptor delta (Homo sapiens) (UniProt Q03181). Described as above. The gist of the method: as §1
Assay [11] concerns the target Peroxisome proliferator-activated receptor gamma (Homo sapiens) (UniProt P37231). Put plainly: qHTS assay for small molecule agonists of peroxisome proliferator-activated receptor gamma signaling (AID 588536; active means well fitted curve in the direction sought with a large enough effect in the signal ratio, with a control signal flat, not every such curve was filed as active; the % refers to the signal ratio). An outline of the steps: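 HEK293 UAS-bla reporter line, 1% charcoal/dextran FBS; titration, 16 h, 37 C; CCF4 loading 2 h RT; fluorescence 460/530 nm. Normalized to rosiglitazone 2 uM = 100%, DMSO = 0%.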

Assay [12] shares this target. In words: qHTS assay for small molecule antagonists of peroxisome proliferator-activated receptor gamma signaling (AID 588537; active means well fitted inhibition curve with a large enough effect in the signal ratio, with a control signal flat, not every such curve was filed as active; the % refers to the signal ratio;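 further: reporter cells co-stimulated with 50 nM rosiglitazone agonist during compound treatment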). The gist of the method:
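We seeded GeneBLAzer HEK293 reporter cells at 3000 per well, allowed 6-6.5 h attachment at 37 C, then co-treated with test compound titrations and 50 nM rosiglitazone overnight (16 h). Inhibition was quantified from 460/530 nm emission ratios.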

In assay [13] the target is Vitamin D3 receptor (Homo sapiens) (UniProt P11473). Put plainly: qHTS assay for small molecule antagonists of vitamin D receptor signaling (AID 588541; calls by dose curve;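 further: receptor activated by calcitriol during compound treatment; series mostly up to about 77 µM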). The gist of the method: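 VDR-UAS-bla HEK293T cells (2000/well, 2% charcoal-stripped FBS) were treated with titrated compounds plus 1-alpha,25-dihydroxyvitamin D3 (50 nM or 3 nM final) for 16 h at 37 C. CCF4 beta-lactamase fluorescence was read; Hill fits gave IC50.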

For assay [14] the target is unchanged. Put plainly: qHTS assay for small molecule agonists of vitamin D receptor signaling (AID 588543; calls by dose curve). The gist of the method:
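VDR-UAS-bla HEK293T cells, 2000/well, 2% charcoal-stripped FBS; compound titration 16 h at 37 C; CCF4 beta-lactamase ratio read. Normalized to 50 nM 1-alpha,25-dihydroxyvitamin D3 (100%) and DMSO; Hill fit gives EC50, efficacy.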

Assay [15] is described as follows: qHTS assay for small molecule agonists of retinoid X receptor alpha signaling (AID 588544; calls by dose curve). As to conditions: HEK293T RXRa-UAS-bla, beta-lactamase reporter, 18 h; 530 nm emission.
The target of assay [16] is Retinoic acid receptor RXR-alpha (Homo sapiens) (UniProt P19793). The assay is described as above.
For assay [17], the target named is Thyroid hormone receptor beta (Homo sapiens) (UniProt P10828). Put plainly: qHTS assay for small molecule agonists of thyroid hormone receptor beta signaling (AID 588545; calls by dose curve). An outline of the steps:
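Compounds were tested as agonists in TR-UAS-bla-GripTite HEK 293 cells. After 18 hrs at 37 C, CCF4 substrate was added and fluorescence read after 2 hrs at room temperature.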

Assay [18] in a line: qHTS assay for small molecule antagonists of retinoid X receptor alpha signaling (AID 588546).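 Further: cells stimulated with 9-cis-retinoic acid as agonist.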 The note with it: HEK293T RXRa-UAS-bla, beta-lactamase ratio, antagonist mode; measured here: W530 green channel, cytotoxicity proxy. An outline of the steps:
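Beta-lactamase reporter inhibition, read as CCF4 fluorescence ratio (ex 405, em 460/530 nm) after 2 h at RT. HEK293T UAS-bla cells, 2500/well, were stimulated with 9-cis-RA at 500 or 100 nM final alongside test compound for 18 h at 37 C.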

Sequence of Peroxisome proliferator-activated receptor gamma (Homo sapiens) (P37231 whole entry, looked up): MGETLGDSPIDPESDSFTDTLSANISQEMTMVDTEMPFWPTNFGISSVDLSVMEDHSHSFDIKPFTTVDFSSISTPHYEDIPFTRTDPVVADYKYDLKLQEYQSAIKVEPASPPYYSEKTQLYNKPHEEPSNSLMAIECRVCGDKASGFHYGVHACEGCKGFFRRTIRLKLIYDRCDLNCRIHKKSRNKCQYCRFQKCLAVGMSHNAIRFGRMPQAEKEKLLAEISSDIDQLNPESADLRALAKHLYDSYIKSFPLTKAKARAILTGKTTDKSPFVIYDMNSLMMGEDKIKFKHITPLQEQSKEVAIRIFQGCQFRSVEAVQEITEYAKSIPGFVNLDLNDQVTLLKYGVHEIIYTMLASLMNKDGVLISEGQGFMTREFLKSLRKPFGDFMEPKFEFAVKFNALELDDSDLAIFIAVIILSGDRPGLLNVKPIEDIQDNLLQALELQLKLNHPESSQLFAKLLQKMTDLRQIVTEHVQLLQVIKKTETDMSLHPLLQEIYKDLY
Sequence of DNA dC->dU-editing enzyme APOBEC-3G (Homo sapiens) (Q9HC16 whole entry, looked up): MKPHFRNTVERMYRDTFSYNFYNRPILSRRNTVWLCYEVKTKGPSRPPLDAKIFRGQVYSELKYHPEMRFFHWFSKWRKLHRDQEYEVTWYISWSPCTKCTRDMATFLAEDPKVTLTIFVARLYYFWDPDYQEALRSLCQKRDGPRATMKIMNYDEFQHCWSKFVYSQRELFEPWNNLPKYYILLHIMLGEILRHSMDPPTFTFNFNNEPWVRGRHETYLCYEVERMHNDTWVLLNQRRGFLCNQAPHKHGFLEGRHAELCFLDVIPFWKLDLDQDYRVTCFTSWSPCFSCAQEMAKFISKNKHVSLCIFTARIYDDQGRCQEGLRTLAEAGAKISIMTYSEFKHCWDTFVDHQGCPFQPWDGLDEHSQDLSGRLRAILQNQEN
Sequence of Ubiquitin carboxyl-terminal hydrolase 1 (Homo sapiens) (O94782 whole entry, looked up): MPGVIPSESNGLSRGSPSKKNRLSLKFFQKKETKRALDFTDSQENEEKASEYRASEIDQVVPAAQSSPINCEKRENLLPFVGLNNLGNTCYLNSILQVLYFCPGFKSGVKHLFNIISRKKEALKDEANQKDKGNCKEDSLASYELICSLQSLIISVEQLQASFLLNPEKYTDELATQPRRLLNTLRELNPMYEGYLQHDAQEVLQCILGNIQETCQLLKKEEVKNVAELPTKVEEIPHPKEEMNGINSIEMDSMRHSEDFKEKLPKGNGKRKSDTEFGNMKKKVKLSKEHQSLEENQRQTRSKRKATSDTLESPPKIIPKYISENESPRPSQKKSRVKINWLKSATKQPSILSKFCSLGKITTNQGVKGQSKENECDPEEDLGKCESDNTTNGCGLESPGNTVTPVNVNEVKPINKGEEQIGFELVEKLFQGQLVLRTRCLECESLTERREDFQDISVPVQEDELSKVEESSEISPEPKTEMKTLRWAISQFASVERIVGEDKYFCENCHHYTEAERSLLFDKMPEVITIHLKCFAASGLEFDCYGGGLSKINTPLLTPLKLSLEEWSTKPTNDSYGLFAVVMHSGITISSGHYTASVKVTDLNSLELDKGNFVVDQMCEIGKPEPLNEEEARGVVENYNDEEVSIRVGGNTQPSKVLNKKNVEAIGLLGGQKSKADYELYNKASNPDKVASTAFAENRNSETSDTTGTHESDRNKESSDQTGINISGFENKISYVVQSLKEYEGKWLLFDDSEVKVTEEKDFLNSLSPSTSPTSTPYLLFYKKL
Sequence of Glucocorticoid receptor (Homo sapiens) (P04150 whole entry, looked up): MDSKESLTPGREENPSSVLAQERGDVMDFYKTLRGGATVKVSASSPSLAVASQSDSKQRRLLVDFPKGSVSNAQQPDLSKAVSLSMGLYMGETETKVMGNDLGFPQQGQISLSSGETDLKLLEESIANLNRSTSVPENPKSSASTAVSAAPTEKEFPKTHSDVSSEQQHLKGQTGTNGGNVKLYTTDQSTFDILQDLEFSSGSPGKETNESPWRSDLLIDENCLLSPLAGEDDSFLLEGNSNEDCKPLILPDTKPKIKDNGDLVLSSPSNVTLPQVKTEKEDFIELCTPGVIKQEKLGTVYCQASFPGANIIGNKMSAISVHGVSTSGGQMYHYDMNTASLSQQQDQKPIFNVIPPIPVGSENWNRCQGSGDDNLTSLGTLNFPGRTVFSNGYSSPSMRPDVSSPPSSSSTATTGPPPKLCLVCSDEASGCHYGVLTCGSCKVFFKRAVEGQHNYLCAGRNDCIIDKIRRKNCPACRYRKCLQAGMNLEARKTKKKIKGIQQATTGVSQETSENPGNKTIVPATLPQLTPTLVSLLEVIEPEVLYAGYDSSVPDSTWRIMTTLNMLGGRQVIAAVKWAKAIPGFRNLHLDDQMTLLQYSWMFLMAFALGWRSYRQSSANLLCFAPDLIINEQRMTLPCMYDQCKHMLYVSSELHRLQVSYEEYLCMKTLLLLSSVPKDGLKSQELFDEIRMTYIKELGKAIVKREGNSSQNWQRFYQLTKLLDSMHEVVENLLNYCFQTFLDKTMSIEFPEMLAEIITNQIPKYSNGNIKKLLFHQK
Sequence of Thyroid hormone receptor beta (Homo sapiens) (P10828 whole entry, looked up): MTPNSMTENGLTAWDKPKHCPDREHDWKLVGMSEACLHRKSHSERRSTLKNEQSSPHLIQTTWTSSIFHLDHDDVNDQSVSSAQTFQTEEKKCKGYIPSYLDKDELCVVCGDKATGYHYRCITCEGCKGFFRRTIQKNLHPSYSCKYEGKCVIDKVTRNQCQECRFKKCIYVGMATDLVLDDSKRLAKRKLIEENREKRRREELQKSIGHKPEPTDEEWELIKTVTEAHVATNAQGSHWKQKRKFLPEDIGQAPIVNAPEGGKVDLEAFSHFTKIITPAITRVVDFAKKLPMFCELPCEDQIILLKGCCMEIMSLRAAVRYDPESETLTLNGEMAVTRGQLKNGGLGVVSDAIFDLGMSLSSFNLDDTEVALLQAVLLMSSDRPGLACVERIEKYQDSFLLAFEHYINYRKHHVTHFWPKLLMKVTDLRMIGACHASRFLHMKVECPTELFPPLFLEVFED
Sequence of Vitamin D3 receptor (Homo sapiens) (P11473 whole entry, looked up): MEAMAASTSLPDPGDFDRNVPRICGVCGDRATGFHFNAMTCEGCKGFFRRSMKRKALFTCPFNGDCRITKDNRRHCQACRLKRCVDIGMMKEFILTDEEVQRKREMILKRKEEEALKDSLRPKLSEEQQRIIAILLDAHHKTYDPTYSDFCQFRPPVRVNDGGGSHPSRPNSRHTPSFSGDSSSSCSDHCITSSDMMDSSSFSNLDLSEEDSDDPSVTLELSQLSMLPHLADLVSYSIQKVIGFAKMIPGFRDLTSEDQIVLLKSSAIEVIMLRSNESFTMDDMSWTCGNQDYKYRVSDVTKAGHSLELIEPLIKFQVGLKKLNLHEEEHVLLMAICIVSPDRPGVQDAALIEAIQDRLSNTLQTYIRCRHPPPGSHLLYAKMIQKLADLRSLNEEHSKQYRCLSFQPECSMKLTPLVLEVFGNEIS
Sequence of Estrogen receptor (Homo sapiens) (P03372 whole entry, looked up): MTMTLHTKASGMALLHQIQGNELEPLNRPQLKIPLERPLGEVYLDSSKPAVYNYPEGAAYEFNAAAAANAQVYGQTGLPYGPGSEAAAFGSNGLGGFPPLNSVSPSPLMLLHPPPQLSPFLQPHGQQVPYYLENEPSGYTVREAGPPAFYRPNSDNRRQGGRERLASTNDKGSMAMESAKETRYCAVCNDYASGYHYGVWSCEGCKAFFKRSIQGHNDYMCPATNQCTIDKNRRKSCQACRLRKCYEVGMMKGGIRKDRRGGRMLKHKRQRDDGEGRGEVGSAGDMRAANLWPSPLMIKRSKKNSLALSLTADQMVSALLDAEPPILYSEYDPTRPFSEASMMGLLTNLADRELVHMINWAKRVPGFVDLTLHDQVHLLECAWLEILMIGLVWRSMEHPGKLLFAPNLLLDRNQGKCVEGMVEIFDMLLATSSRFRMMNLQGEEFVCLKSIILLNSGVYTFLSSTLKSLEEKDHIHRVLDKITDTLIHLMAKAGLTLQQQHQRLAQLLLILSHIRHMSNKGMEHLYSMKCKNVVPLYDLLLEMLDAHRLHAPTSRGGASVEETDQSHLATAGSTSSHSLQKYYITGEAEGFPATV
Sequence of Retinoic acid receptor RXR-alpha (Homo sapiens) (P19793 whole entry, looked up): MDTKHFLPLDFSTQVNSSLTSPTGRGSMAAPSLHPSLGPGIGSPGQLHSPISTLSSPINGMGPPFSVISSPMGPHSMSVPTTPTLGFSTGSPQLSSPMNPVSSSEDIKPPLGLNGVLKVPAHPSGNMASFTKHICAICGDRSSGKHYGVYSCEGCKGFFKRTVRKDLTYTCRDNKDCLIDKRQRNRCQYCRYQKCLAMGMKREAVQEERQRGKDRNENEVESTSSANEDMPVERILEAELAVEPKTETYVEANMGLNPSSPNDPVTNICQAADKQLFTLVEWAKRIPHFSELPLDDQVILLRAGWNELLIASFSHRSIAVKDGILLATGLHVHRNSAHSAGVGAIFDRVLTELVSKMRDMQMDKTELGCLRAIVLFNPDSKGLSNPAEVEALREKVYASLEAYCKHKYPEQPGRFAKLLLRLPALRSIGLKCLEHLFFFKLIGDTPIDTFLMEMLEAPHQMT
Sequence of Peroxisome proliferator-activated receptor delta (Homo sapiens) (Q03181 whole entry, looked up): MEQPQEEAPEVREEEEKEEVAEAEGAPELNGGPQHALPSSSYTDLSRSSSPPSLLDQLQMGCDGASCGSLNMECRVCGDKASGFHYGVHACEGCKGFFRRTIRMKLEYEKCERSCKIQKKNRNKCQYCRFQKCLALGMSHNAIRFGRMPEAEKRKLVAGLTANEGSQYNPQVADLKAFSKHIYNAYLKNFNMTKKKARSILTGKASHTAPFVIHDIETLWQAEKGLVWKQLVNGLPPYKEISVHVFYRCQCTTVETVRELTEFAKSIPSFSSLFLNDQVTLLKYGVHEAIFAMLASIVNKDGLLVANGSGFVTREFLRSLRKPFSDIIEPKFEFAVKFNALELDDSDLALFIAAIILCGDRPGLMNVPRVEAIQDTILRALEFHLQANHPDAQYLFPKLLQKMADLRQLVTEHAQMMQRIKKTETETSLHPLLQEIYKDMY

In the case of `NNCCc1ccccc1`, the Potency entry in assay [1] and in assay [2] was “inactive” in each case. Also, the molecule was called inactive in assay [3].

Take `CCCc1nn(C)c2c(=O)[nH]c(-c3cc(S(=O)(=O)N4CCN(C)CC4)ccc3OCC)nc12`: in assay [1], the Potency result is “inactive”.

As to `NCCCC(N)(C(=O)O)C(F)F` (stereo not given), the Potency entry in [2] is “inactive”.

For the molecule `Cc1cn[nH]c1`, the Potency result in assay [1] and in assay [2] was “inactive” throughout.

For `CC(c1cc2ccccc2s1)N(O)C(N)=O` (stereo not given), the Potency entry in [1] is “inactive”.

Regarding `NCCc1ccc(O)c(O)c1`, the Potency entry in [1] is “inactive”.

Regarding `CCOC(=O)C1=C[C@@]2(CC)CCCN3CCc4c(n1c1ccccc41)[C@H]32`, in [1], the Potency result is “inactive”. In [4], the molecule was called inactive.

For the molecule `Cc1ccc2c(c1)C(=O)[C@@]1(O)CCN(c3ccccc3)C1=N2`, the Potency result in [1] was “inactive”. The call in [4] was inactive.

On to `CCn1cc(C(=O)O)c(=O)c2cc(F)c(N3CCNC(C)C3)c(F)c21` (stereo not given), for which the Potency result in assay [2] is “inactive”.

Consider `O=c1n(CCCN2CCN(c3cccc(Cl)c3)CC2)nc2ccccn12`, for which the Potency result in [2] was “inactive”.

Regarding `c1ccc([C@H]2CN3CCSC3=N2)cc1`, the Potency result in assay [2] was “inactive”.

Take `Nc1ncnc2nc(-c3ccc(N4CCOCC4)nc3)cc(-c3cccc(Br)c3)c12`: the Potency result in assay [2] was “inactive”.

Regarding `O=c1[nH]cnc2[nH]ncc12`, the Potency result in assay [1], in assay [2], in assay [5] and in [8] was “inactive” throughout. Moreover, the call in [6], in [10], in assay [11], in [12], in [13] and in [14] was inactive. Also, the result in [16] and in assay [17] was inactive. In assay [7], the activation was 1.38% (inactive). For the same molecule, the max response in [9] is -19.9%; in [15] it was -0.239%; in assay [18], -6.19%.

Take `Oc1ccc(C2CNCCc3c2cc(O)c(O)c3Cl)cc1` (stereo not given): the Potency entry in [2] was “inactive”.

Regarding `Cc1[nH]c(=O)c(C#N)cc1-c1ccncc1`, the Potency entry in [1] and in assay [2] was “inactive” each time. In addition, the outcome in assay [4], in [12] and in assay [17] was inactive. Further, the max response in assay [18] was -2.65%.

For the molecule `O=C(Nc1nc2ccccc2n1CCN1CCOCC1)c1cccc([N+](=O)[O-])c1`, the Potency result in [1] and in [2] was “inactive” throughout.

For the molecule `CC(C)(C)NCC(O)c1ccc(O)c(CO)c1` (stereo not given), the Potency entry in assay [2] was “inactive”.

Take `O=C(O)COCCN1CCN(C(c2ccccc2)c2ccc(Cl)cc2)CC1` (stereo not given): the Potency result in assay [2] is “inactive”.

As to `Nc1ccc(S(=O)(=O)Nc2ccnn2-c2ccccc2)cc1`, the Potency entry in assay [2] is “inactive”.

Consider `CCN(CC)CCCC(C)Nc1ccnc2cc(Cl)ccc12` (stereo not given), for which, in assay [1], the Potency entry is “inactive”.

`CC(C[N+](C)(C)C)OC(N)=O` (stereo not given): the Potency entry in assay [2] is “inactive”.

With `Nc1nc2ccc(OC(F)(F)F)cc2s1`, the Potency entry in [1] and in [2] was “inactive” each time. Besides, the call in assay [4] was inactive.
